# Test results as given in PubChem BioAssay (NCATS).
# Unmarked numbers belong to inactive results. Activity calls are given as the source filed them. Calls come from the whole dose curve; as a rule, active = well fitted inhibition curve with a large enough effect; inconclusive = small, poorly fitted or top-dose-only effect; inactive = flat fitted curve, though single readings scatter.
# Target: Luciferin 4-monooxygenase (Photinus pyralis) (UniProt P08659)
# Experiment: Primary firefly luciferase (FLuc) qHTS assay for identification of artifact compounds. (AID 1845220); note: nearly all actives have a fitted effect of over 60% in size
# Settings: purified firefly luciferase, luminescence, 5 min; series mostly up to 54.1 µM; activity change, negative = inhibition: at the top concentration
# Description: PI: Alexander Tropsha Ph.D.
# UNC Eshelman School of Pharmacy
# University of North Carolina, Chapel Hill, North Carolina
# Hits from high-throughput screening (HTS) of chemical libraries are often false positives due to their interference with the assay detection technology. In response to this problem, we generated the largest publicly available library of chemical liabilities and developed a free webtool to predict HTS artifacts, both of which are described herein. More specifically, we generated, curated, and integrated HTS datasets for thiol reactivity, redox activity, and luciferase (firefly and nano) activity. Using these curated datasets, we developed and validated several Quantitative Structure-Interference Relationship (QSIR) models to predict nuisance behavior. […] These models were employed for virtual profiling of the National Center for Advancing Translational Science's (NCATS) in-house library, and 256 compounds for each assay were selected for the experimental validation of nuisance behavior. The BA for these external predictions ranged from 58 to 78% for compounds within the applicability domains of the models. […] The models developed in this study, along with aggregation models previously developed by our group (SCAM Detective) were implemented in "Liability Predictor," an online tool which may be used as part of chemical library design or for triaging HTS hits. Both the models and the curated datasets are publicly available at https://liability.mml.unc.edu/.
# SEQUENCE No. (e.g., 1, 2, 3, etc.); […] (e.g., Cells, Incubation, Reagent, etc.); VALUE; DESCRIPTION.
# 1; Reagent; 3 uL; Luciferase substrate mixture.
# 2; Compounds and control; 16 nL; Kalypsis pin tool (Wako USA) equipped with a 1536-well pin head.
# 4; Reagent; 1 uL; Luciferase enzyme.
# 6; Detection; Luminescence, ViewLux microplate reader.
# NOTES (numbers refer to Sequence numbers above)
# 1. 3 uL of luciferase substrate mixture containing D-luciferin and ATP (final concentrations of 10 uM and 10 uM, respectively) in assay buffer (10 mM Mg-acetate, 0.01% Tween-20, 0.05% bovine serum albumin, 50 mM Tris acetate, pH 7.6) was dispensed into all wells of a 1536-well assay plate (solid-bottom white plate; Greiner Bio One, Monroe, NC).
# 2. A Wako Pin-tool (Wako Automation, Richmond, VA) was used to transfer 16 nL of compounds (consisting of 7-plates in qHTS format, final concentration range 18.3 nM to 114 uM) or control PTC124 (final concentration range 1.22 nM to 40 uM).
# 3. 15 min. incubation at room temperature protected from light.
# 4. 1 uL of luciferase enzyme (final concentration 10 nM, Photinus pyralis luciferase) or buffer was dispensed for a final assay volume of 4 uL.
# 5. Plates were centrifuged (121xg, 15 seconds) and incubated for 5 minutes.
# 6. Samples were read for luminescence on a ViewLux CCD imager (PerkinElmer). Data were normalized to no-enzyme (0% activity) and no-inhibitor (DMSO; 100%) controls and the resulting percent inhibition data were fitted to a 4-parameter Hill equation using NCATS in-house software.
# Potency is the fitted concentration of half-maximal effect.
Structure (SMILES),outcome,"activity change, negative = inhibition",Potency
O=C(OC[C@H]1O[C@H](O[C@]2(CO)O[C@H](CO)[C@@H](O)[C@@H]2O)[C@H](O)[C@@H](O)[C@@H]1O)c1ccccc1,inactive [at 25.7 µM],–,–
COc1ccc(CN2C(=O)C(=O)c3cc(S(=O)(=O)N4CCC[C@H]4COc4cccnc4)ccc32)cc1,–,-1.53%,–
CC1CCC2(C(=O)O)CCC3(C)C(=CCC4C5(C)CCC(OC(=O)/C=C/c6ccccc6)C(C)(C)C5CCC43C)C2C1C (stereo not given),–,-10.2% [at 25.7 µM],–
CC1(C=O)CC[C@]2(C(=O)O[C@@H]3O[C@H](CO)[C@@H](O)[C@H](O)[C@H]3O)CC[C@]3(C)C(=CCC4[C@@]5(C)C[C@H](O)[C@H](O[C@@H]6OC[C@@H](O)[C@H](O)[C@H]6O)[C@@](C)(CO)C5CC[C@]43C)C2C1 (stereo not given in full),inactive [at 11.6 µM],–,–
O=C(CCc1ccccc1)N1CCC(O)(Cn2cnc3cc(Cl)ccc3c2=O)CC1,inactive,–,–
C=C1C(=O)O[C@@H]2C[C@H](C)[C@@]3(O)C=C(C(C)=O)[C@]4(CC3C[C@H]12)C(=O)O[C@H]1C[C@@H](C)C(CCC(C)=O)=CC[C@H]14 (stereo not given in full),–,2.07% [at 25.7 µM],–
COc1cc(C)c(C(=O)O[C@H]2[C@@H](OC(C)=O)[C@H](n3ccc(=O)[nH]c3=O)O[C@@H]2CO)c(OC)c1,–,-0.988% [at 25.7 µM],–
CCOc1ccc2nc(SCCN3CCOCC3)[nH]c2c1,–,-9.61%,–
O=C(O)c1ccc(CN2CCC(CN[C@@H]3C[C@H]3c3ccccc3)CC2)cc1,–,-11%,–
O=C1OCc2cc3cccc(O[C@@H]4O[C@H](CO)[C@@H](O)[C@H](O)[C@H]4O)c3c(O)c21,inactive,–,–
C/C1=C\CC[C@]2(C)O[C@@H]2[C@H](O)[C@H](C(C)C)[C@H](OC(=O)/C=C/c2ccccc2)C1,inactive,–,–
CC1=CC(=O)CC(C)(C)C1CCC(C)O[C@@H]1O[C@H](CO[C@@H]2OC[C@@H](O)[C@H](O)[C@H]2O)[C@@H](O)[C@H](O)[C@H]1O (stereo not given in full),inactive [at 25.7 µM],–,–
Cc1ccc(S(=O)(=O)n2ccc(-c3c(-c4ccc(Cl)cc4)noc3C)n2)cc1,–,3.41%,–
CCCCNc1ccc(-c2ccc(CN3CCOCC3)cn2)c(NC2CCC(O)CC2)c1 (stereo not given),inactive [at 25.7 µM],–,–
C[C@H](O)[C@H](O)/C=C/c1cccc(O)c1CO,–,-0.0225%,–
C[C@@H]1CN(Cc2ncccn2)C[C@H]1c1nc2c(cnn2C2CCOCC2)c(=O)[nH]1,–,-10.3%,–
CC1(C)CC2C=C(C(=O)O)C3COC(=O)C(O)(CO)C23C1 (stereo not given),inactive,–,–
C[C@@H]1O[C@@H](O[C@H]2[C@H](O)[C@@H](C(=O)O)O[C@@H](O[C@H]3CC[C@@]4(C)C(CC[C@]5(C)C4CC=C4C6CC(C)(C)CC[C@]6(C(=O)O)CC[C@]45C)C3(C)C)[C@@H]2O[C@@H]2OC[C@@H](O)[C@H](O)[C@H]2O)[C@H](O)[C@H](O)[C@H]1O (stereo not given in full),–,1.83% [at 11.6 µM],–
CC1(C)CCC[C@@]2(C)C1[C@H](OC(=O)/C=C/C=C/C(=O)O)C=C1COC(=O)[C@@]12O (stereo not given in full),–,4.72%,–
C=CC/C=C\C/C=C\CCCCCCCc1cccc(O)c1C(=O)O,–,3.92%,–

Structure (SMILES),outcome,"activity change, negative = inhibition",Potency
C=CC[C@]12C[C@@H](OC)C(=O)C(OC)=C1O[C@@H](c1cc(OC)c3c(c1)OCO3)[C@@H]2C,inactive [at 25.7 µM],–,–
COc1cc(OC)cc(C(=O)Nc2ccc(Cl)c(-c3nc4ccc(N(C)C)cc4[nH]3)c2)c1,–,–,8.49 µM (active)
C=C1C[C@]23C[C@H]1CC[C@H]2[C@]1(C)CCC[C@@](C)(C(=O)O)[C@H]1[C@@H]3C(=O)O,–,0.0863%,–
O=C(NCc1cccc(O)c1)Nc1nc(-c2ccncc2)cs1,–,-9.88%,–
NC1CCCCN(c2c(F)cc3c(=O)c(C(=O)O)cn(C4CC4)c3c2Cl)C1 (stereo not given),inactive [at 25.7 µM],–,–
CC(C)(C(=O)NCC(F)(F)C(F)(F)F)C(=O)NC1C(=O)Nc2ccccc2-c2ccccc21 (stereo not given),inactive,–,–
Cn1cc(-c2ccc3nnc(Sc4ccc5nn(C)cc5c4)n3n2)cn1,inactive,–,–
COC(=O)C1=CO[C@@H](O[C@@H]2O[C@H](CO)[C@@H](O)[C@H](O)[C@H]2O)[C@@H]2C(COC(C)=O)=C[C@H](O)[C@H]12,–,1.9% [at 25.7 µM],–
C=C(C)C(=O)OC1CC2(C)OC(=CC2=O)C(=C)CC2OC(=O)C(COC)C12 (stereo not given),–,–,10.5 µM (active)
c1cn2cc(-c3ccc4cn[nH]c4c3)nc(Nc3ccc(N4CCOCC4)cc3)c2n1,–,–,0.0536 µM (active)
CCN(Cc1cccnc1)C(=O)CN(c1ccc(OC)nc1)S(=O)(=O)c1ccccc1C,inactive,–,–
NC(=O)[C@H]1CCS[C@@H]2C[C@]3(CCCN3C(=O)Cc3ccc(NC(=O)COc4ccc(Cl)cc4Cl)cc3)C(=O)N12,–,2.15%,–
C[C@H]1O[C@@H](O[C@H]2CC[C@@]3(C)C(CC[C@]4(C)C3CC=C3C5CC(C)(C)CC[C@]5(C(=O)O)CC[C@]34C(=O)O)C2(C)C)[C@H](O)[C@@H](O)[C@@H]1O (stereo not given in full),inactive [at 25.7 µM],–,–
O=C(O)c1cn(C2CC2)c2cc(N3C[C@@H]4C[C@H]3CN4)c(F)cc2c1=O,inactive,–,–
CCCC1(c2ccccc2)NC(=O)N(CC(=O)N(C)Cc2c(F)cccc2Cl)C1=O (stereo not given),–,-22.1%,–
C=CC(C)(O)CC/C=C(\C)C(=O)OC1C(O)C(CO)OC(OC(=O)C23CCC(C)(C)CC2C2=CCC4C5(C)CCC(OC6OC(COC7OCC(OC(C)=O)C(O)C7OC7OC(COC(C)=O)C(O)C(O)C7O)C(O)C(O)C6O)C(C)(C)C5CCC4(C)C2(C)C(O)C3O)C1OC1OCC(OC2OCC(O)C(OC3OCC(O)C(O)C3O)C2O)C(O)C1O (stereo not given),–,0.903% [at 6.45 µM],–
Cc1ccc(S(=O)(=O)Cc2nc(-c3ccc(C(=O)NCc4cccnc4)cc3)oc2C)cc1,–,-16%,–
C=C1C(=O)O[C@@H]2[C@H]1CCC(C)=C1CCC(=O)O[C@]12C,inactive,–,–
CC1=CC(=O)CC(C)(C)C1/C=C/C(C)O[C@@H]1O[C@H](CO)[C@@H](O)[C@H](O)[C@H]1O[C@@H]1OC[C@](O)(CO)[C@H]1O (stereo not given in full),–,1.37% [at 25.7 µM],–
C/C=C1\[C@H](O[C@@H]2O[C@H](CO)[C@@H](O)[C@H](O)[C@H]2O)OC=C(C(=O)OC)[C@H]1CC(=O)OC[C@H]1O[C@@H](OCCc2ccc(O)cc2)[C@H](O)[C@@H](O)[C@@H]1O,–,0.949% [at 25.7 µM],–
